Rows were chosen to be rich in hits. Some 0.82% of all compounds tested hit in one or more screens of this group.
RecA intein inh = Mtb RecA intein splicing inhibition; P9WHJ3; cell-free RecA intein splicing, fluorescence; inhibition, % (concentration not given with the values); actives 0.75% (n = 290,000); in the data active = inhibition above about 30%
FadD28 FP inh = inhibitors of Mycobacterium tuberculosis FadD28 bisubstrate binding | FadD28 bisubstrate probe binding, fluorescence polarization | AID 588549 | inhibition, % at 12.5 µM | actives 0.22% (n = 360,000); in the data active = inhibition above about 8.5%, passing the limit was not always enough
Rv3671c inh = inhibits the M. tuberculosis serine protease Rv3671c | P9WHR9 | inhibition, % at 5.96 µM | actives 0.048% (n = 320,000) | AID 2606; in the data active = inhibition above about 38%;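 note: extracellular domain of Rv3671c used as enzyme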
Target sequence (P9WHR9 whole entry, looked up, the tested form may be a part): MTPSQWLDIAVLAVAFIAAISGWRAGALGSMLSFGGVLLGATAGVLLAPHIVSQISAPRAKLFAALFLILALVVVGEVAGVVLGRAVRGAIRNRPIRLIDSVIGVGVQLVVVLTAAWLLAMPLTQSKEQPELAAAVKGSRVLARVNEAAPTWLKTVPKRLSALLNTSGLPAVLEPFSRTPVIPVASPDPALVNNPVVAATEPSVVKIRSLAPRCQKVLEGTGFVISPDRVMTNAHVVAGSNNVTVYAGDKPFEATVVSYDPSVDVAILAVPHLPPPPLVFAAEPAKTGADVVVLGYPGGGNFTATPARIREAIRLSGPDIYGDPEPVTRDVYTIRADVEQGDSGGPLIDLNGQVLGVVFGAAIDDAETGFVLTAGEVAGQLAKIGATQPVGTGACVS
Y pestis TopoI = inhibitors of Yersinia pestis topoisomerase I. AID 504884. Y. pestis Topo-I cleavage product accumulation, plate reader. actives 0.064% (n = 360,000). activity, % at 10 µM; in the data active = activity above about 50%, passing the limit was not always enough
UGM FP inh = blocks M. tuberculosis UGM enzyme; actives 0.06% (n = 320,000); purified UGM, fluorescence polarization probe displacement; AID 504406; inhibition, % at 10 µM; in the data active = inhibition above about 10%, passing the limit was not always enough
BioA inh-1 = BioA (M. tuberculosis) enzyme inhibition; purified M. tuberculosis BioA enzyme, plate reader; inhibition, % at 9.99 µM; actives 0.096% (n = 360,000); in the data active = inhibition above about 40%
Rv3671c confirm = Rv3671c protease inhibition, confirmation; shares compounds with Rv3671c inh; inhibition, % at 5.96 µM; actives 40% (n = 140); AID 2761; in the data active = inhibition above about 38%
DNA intercal FP = intercalates into DNA, flagged in counter-screen; shares compounds with UGM FP inh; acridine orange-DNA binding, fluorescence polarization; AC50, µM; actives 60% (n = 35);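 active = fitted AC50 no greater than ten times the top concentration tested, cut at about 17 µM in these data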
BioA inh-2 = blocks M. tuberculosis BioA aminotransferase; shares compounds with BioA inh-1; purified BioA enzyme, plate reader, dose response; max activity, %; 310 tested, under 10 active; AID 651679;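 note: top concentration of the dilution series was 10 µM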
HepG2 tox 2 = cytotoxicity in HepG2 cells | shares compounds with BioA inh-1 | plate reader | max activity, % | 310 tested, under 10 active
3T3 cytotox 5 = NIH3T3 viability loss; shares compounds with BioA inh-1; AID 651900; activity change, negative = cytotoxicity, % at 26 µM; NIH3T3 cytotoxicity, plate reader; 310 tested, under 10 active
Large screens that a line does not name were inactive (follow-up assays come after a bar, where shown). Unless noted, the rule behind the calls is not given here.

COc1ccc(S(=O)(=O)Nc2cccc3c2O[C@@H](CN(C)Cc2ccc(-c4ccccc4)cc2)[C@@H](C)CN([C@H](C)CO)C3=O)cc1	none (no result: RecA intein inh, FadD28 FP inh, Rv3671c inh, Y pestis TopoI, UGM FP inh)
O=C1c2c(O)cccc2Cc2cccc(O)c21	Rv3671c inh 58 (no result: RecA intein inh) | Rv3671c confirm inactive
CC(C)Oc1ccc(CCC(=O)N/N=C/c2ccc3c(c2)OCO3)cc1	Rv3671c inh 38 (no result: BioA inh-1) | Rv3671c confirm inactive
CC(=O)OCCNc1cc(N2CCN(C)CC2)c2noc3c2c1C(=O)c1ccccc1-3	none (no result: RecA intein inh, Rv3671c inh, UGM FP inh)
CC(C)c1cn(CC[C@H]2CC[C@@H](NC(=O)C3CCCC3)[C@@H](CO)O2)nn1	none (no result: RecA intein inh, FadD28 FP inh, Rv3671c inh, Y pestis TopoI, UGM FP inh)
CCC(=O)N1C[C@H](C)[C@H](OC)CN(C)C(=O)c2ccc(NC(=O)c3ccc(F)cc3)cc2OC[C@H]1C	none (no result: RecA intein inh, FadD28 FP inh, Rv3671c inh, Y pestis TopoI, UGM FP inh)
Cc1cc(NS(=O)(=O)c2ccc(Nc3nc(-c4sc(NC(=O)c5ccccc5)nc4C)cs3)cc2)no1	Rv3671c inh 63 (no result: FadD28 FP inh, Y pestis TopoI, BioA inh-1) | Rv3671c confirm 50
CC(=O)Nc1ccc(-c2cn3ccsc3n2)cc1	none | DNA intercal FP inactive
COc1cccc(/C=C(/C(=O)OCC(N)=O)c2ccccc2)c1	none (no result: BioA inh-1)
O=C(CSc1cn(CCNC(=O)c2ccccc2F)c2ccccc12)NCC1CCCO1 (centres undefined)	none
CCOc1cc(C2C(C#N)=C(N)SC(N)=C2C#N)ccc1OCCN1CCOCC1	none
CN1c2ccc(-c3ccccc3)cc2[C@H]2[C@H](CCN2C(=O)Cc2ccccn2)[C@@H]1CO	none (no result: RecA intein inh, FadD28 FP inh, Rv3671c inh, Y pestis TopoI, UGM FP inh)
COc1cccc(CNC(=O)c2ccc(NC(=O)C3=CSCCO3)cc2)c1	Rv3671c inh 61, BioA inh-1 48 | Rv3671c confirm inactive | BioA inh-2 inactive | HepG2 tox 2 inactive | 3T3 cytotox 5 inactive
Cc1cc(C)n2nc(SCC(=O)N/N=C/c3ccccn3)nc2n1	Rv3671c inh 76 (no result: BioA inh-1) | Rv3671c confirm inactive
Cc1nn(C)c(C)c1N1C(=O)c2cccc3c(N)ccc(c23)C1=O	UGM FP inh 68 (no result: RecA intein inh) | DNA intercal FP 6.1
O=C(N/N=C/c1cc(Br)c(O)c(Br)c1O)c1ccc2c(c1)OCCO2	FadD28 FP inh 12, Rv3671c inh 42 | Rv3671c confirm inactive
Cc1nc2ccccc2c2c1C(=O)N(c1ccc(C(=O)O)cc1)C2=O	none (no result: RecA intein inh, BioA inh-1)
COc1cc2nc(Nc3ccc(C)c(Cl)c3)nc(N)c2cc1OC	Rv3671c inh 74 | Rv3671c confirm 74
O=C1CCN2C=Nc3cccc4ccc1c2c34	UGM FP inh 39 | DNA intercal FP 13
COc1ccc(CN=Cc2c(C(=O)O)[nH]c3ccccc23)cc1	none (no result: BioA inh-1)
O=C(CSc1ncc(-c2ccccc2)n1-c1ccccc1)NCc1ccco1	none
CCOC(=O)NC(=O)/C(C#N)=C\Nc1sccc1C(=O)OC	Rv3671c inh 41 (no result: BioA inh-1) | Rv3671c confirm inactive
Oc1ccc(/C=N/Nc2ccnc3cc(Cl)ccc23)cc1O	FadD28 FP inh 12, Rv3671c inh 54 (no result: BioA inh-1) | Rv3671c confirm inactive
C[C@@H]1CN([C@@H](C)CO)C(=O)c2cc(NS(=O)(=O)c3cn(C)cn3)ccc2O[C@@H](C)CCCCO[C@@H]1CN(C)C(=O)CCC(F)(F)F	none (no result: RecA intein inh, FadD28 FP inh, Rv3671c inh, Y pestis TopoI, UGM FP inh)
O=C(C[C@H]1C[C@H]2c3cc(NC(=O)Cc4ccncc4)ccc3O[C@H]2[C@@H](CO)O1)NCc1ccccn1	none (no result: RecA intein inh, FadD28 FP inh, Rv3671c inh, Y pestis TopoI, UGM FP inh)
C[C@@H]1CN([C@H](C)CO)C(=O)c2cccc(NC(=O)Nc3ccccc3)c2O[C@H]1CN(C)C(=O)Nc1ccc(F)cc1	none (no result: RecA intein inh, FadD28 FP inh, Rv3671c inh, Y pestis TopoI, UGM FP inh)
CC(C)(C)C1(C)OC(=O)C(=Cc2ccc(OCC(=O)Nc3ccccc3)cc2)C(=O)O1 (centres undefined)	none (no result: BioA inh-1) | DNA intercal FP inactive
Cc1ccc(Cl)cc1N1CCN(C(=O)C2CCN(S(C)(=O)=O)CC2)CC1	none | DNA intercal FP inactive
C[C@@H]1CN([C@H](C)CO)C(=O)c2c(c3ccccc3n2C)-c2ccccc2CO[C@H]1CN(C)S(=O)(=O)c1cccs1	none (no result: RecA intein inh, FadD28 FP inh, Rv3671c inh, Y pestis TopoI, UGM FP inh)
CC1=NOC2(C1)N(C)c1ccccc1C2(C)C (centres undefined)	none
